In PubChem BioAssay:
Active and inactive are the calls of the source.

Columns and labels:
[1] = binders of probe aFSTL3 on microarray, primary screen, stem cell growth factor project, biochemical, small-molecule microarray, fluorescence 635/667 (AID 1064); details: higher = more signal;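 note: measures binding of the biotinylated anti-FSTL3 antibody to printed compounds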
[2] = binders from COS7 lysate, DM2A8 probe, primary screen, torsin A project, cell lysate, small-molecule microarray, fluorescence 635/667 (AID 1065); details: higher = more signal, COS7 lysate expressing mutant human TOR1A
[3] = binders of probe aFGF2 on microarray, primary screen, stem cell growth factor project, biochemical, small-molecule microarray, fluorescence 635/667 (AID 1067); details: higher = more signal;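 note: measures binding of biotinylated aFGF2 protein to printed compounds on slides; z-score merges feature fluorescence and signal-to-noise across triplicate slides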
[4] = binders of probe aFGF10 on microarray, primary screen, stem cell growth factor project, biochemical, small-molecule microarray, fluorescence 635/667 (AID 1071); details: higher = more signal;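 note: score merges 667 nm spot intensity and signal to noise from triplicate slides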
[5] = target: Neurogenic locus notch homolog protein 2 (Homo sapiens) (UniProt Q04721); assay: Notch2 binders on small-molecule microarrays, primary screen, biochemical, small-molecule microarray, 635 nm fluorescence, stem cell growth factors (AID 1073); details: Notch2 binding, higher = more signal
[6] = target: Pro-neuregulin-1, membrane-bound isoform (Homo sapiens) (UniProt Q02297); assay: NRG1 binders on small-molecule microarrays, primary screen, psychiatric disease protein project, biochemical, small-molecule microarray, fluorescence 635/667 (AID 1075); details: NRG1 binding, 635 nm fluorescence, higher = more signal;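 note: score combines 667 nm spot fluorescence with signal to noise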
[7] = test system: Neuregulin-1 EGF-like domain; assay: binders of neuregulin-1 EGF-like domain, primary screen, biochemical, small-molecule microarray, 635 nm fluorescence (AID 1081); details: small-molecule microarray binding, higher = more signal;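 note: binding of the protein to compounds printed on small-molecule microarray slides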
[8] = FRG1 promoter luciferase signal modulators, primary screen, FRG1 inhibition for FSHD, cell-based, C2C12 myotubes, firefly/Renilla luciferase, luminescence (AID 1084); details: higher = more signal, called active from +8 up or from −8 down
[9] = binders of probe aFST on microarray, primary screen, stem cell growth factor project, biochemical, small-molecule microarray, fluorescence 635/667 (AID 1086); details: higher = more signal;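 note: score merges 667 nm fluorescence with signal-to-noise of each printed compound spot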
[10] = binders of probe aHhip on microarray, primary screen, stem cell growth factor project, biochemical, small-molecule microarray, fluorescence 635/667 (AID 1087); details: higher = more signal;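 note: score merges spot fluorescence at 667nm with spot signal to noise ratio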
[11] = test system: PRMT1 (protein arginine N-methyltransferase 1); assay: PRMT1 binders on small-molecule microarrays, primary screen, biochemical, small-molecule microarray, 635 nm fluorescence (AID 1088); details: small-molecule microarray binding, higher = more signal;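 note: binding of Prmt1 protein to compounds spotted on small-molecule microarray slides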
[12] = yeast growth modulation, basal conditions, primary screen, YJM789 clinical isolate, OD600, 24 h (AID 1089);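 note: growth of clinical yeast isolate S. cerevisiae YJM 789 seeded 1000 cells per well; test concentration not given here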; details: S. cerevisiae YJM789 growth, higher = more signal, called active from +8 up or from −8 down
[13] = fission yeast growth modulation, primary screen, strain 972, OD600, 24 h, no modulator (AID 1090);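 note: basal condition with compound alone and no growth modifier present; test concentration not given here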; details: S. pombe 972 growth, higher = more signal, called active from +8 up or from −8 down
[14] = S. cerevisiae growth modulation with rapamycin, primary screen, strain BY4716, OD600, 96 h (AID 1091); details: higher = more signal, called active from +8 up or from −8 down; note: test concentration not given here
[15] = target: Torsin-1A-interacting protein 2 (Homo sapiens) (UniProt Q8NFQ8); assay: LULL1 binders on small-molecule microarray, primary screen, cell lysate, human LULL1 lysate, 635/667 nm fluorescence (AID 1092); details: hLULL1 lysate binding, 635 nm fluorescence, higher = more signal;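 note: probe is lysate of COS7 cells overexpressing human LULL1; score merges per-feature 667 nm fluorescence with signal-to-noise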
[16] = E. coli growth modulation, two-sided OD650, primary screen, E. coli filamentation project, strain DRC41, 24 h (AID 1093); details: OD650, 24 h, higher = more signal, called active from +8 up or from −8 down;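 note: MC1000 strain lacking acrAB efflux and sulA so SOS filamentation is blocked; test concentration not given here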
[17] = small-molecule microarray binders of probe aLefty2, primary screen, biochemical, biotinylated probe, 635/667 nm fluorescence (AID 1094); details: higher = more signal;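 note: score merges spot fluorescence near 667 nm with spot signal-to-noise ratio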
[18] = test system: Noggin (protein binding on small-molecule microarray); assay: Noggin binders on small-molecule microarray, primary screen, biochemical, 635/667 nm fluorescence (AID 1095); details: 635 nm fluorescence, higher = more signal;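 note: score merges 667 nm feature fluorescence with signal to noise over triplicate slides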
[19] = target: Neurogenic locus notch homolog protein 3 (Homo sapiens) (UniProt Q9UM47); assay: NOTCH3 binders on small-molecule microarray, primary screen, biochemical, 635/667 nm fluorescence (AID 1096); details: NOTCH3 binding, 635 nm fluorescence, higher = more signal
[20] = small-molecule microarray binders of probe aEGFR, primary screen, biochemical, biotinylated probe, 635/667 nm fluorescence (AID 1097); details: higher = more signal;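 note: probe is a biotinylated anti-EGFR antibody binding compounds printed on slides; score combines fluorescence near 667 nm and signal to noise of each spot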

Sequence of Neurogenic locus notch homolog protein 3 (Homo sapiens) (Q9UM47 whole entry, looked up): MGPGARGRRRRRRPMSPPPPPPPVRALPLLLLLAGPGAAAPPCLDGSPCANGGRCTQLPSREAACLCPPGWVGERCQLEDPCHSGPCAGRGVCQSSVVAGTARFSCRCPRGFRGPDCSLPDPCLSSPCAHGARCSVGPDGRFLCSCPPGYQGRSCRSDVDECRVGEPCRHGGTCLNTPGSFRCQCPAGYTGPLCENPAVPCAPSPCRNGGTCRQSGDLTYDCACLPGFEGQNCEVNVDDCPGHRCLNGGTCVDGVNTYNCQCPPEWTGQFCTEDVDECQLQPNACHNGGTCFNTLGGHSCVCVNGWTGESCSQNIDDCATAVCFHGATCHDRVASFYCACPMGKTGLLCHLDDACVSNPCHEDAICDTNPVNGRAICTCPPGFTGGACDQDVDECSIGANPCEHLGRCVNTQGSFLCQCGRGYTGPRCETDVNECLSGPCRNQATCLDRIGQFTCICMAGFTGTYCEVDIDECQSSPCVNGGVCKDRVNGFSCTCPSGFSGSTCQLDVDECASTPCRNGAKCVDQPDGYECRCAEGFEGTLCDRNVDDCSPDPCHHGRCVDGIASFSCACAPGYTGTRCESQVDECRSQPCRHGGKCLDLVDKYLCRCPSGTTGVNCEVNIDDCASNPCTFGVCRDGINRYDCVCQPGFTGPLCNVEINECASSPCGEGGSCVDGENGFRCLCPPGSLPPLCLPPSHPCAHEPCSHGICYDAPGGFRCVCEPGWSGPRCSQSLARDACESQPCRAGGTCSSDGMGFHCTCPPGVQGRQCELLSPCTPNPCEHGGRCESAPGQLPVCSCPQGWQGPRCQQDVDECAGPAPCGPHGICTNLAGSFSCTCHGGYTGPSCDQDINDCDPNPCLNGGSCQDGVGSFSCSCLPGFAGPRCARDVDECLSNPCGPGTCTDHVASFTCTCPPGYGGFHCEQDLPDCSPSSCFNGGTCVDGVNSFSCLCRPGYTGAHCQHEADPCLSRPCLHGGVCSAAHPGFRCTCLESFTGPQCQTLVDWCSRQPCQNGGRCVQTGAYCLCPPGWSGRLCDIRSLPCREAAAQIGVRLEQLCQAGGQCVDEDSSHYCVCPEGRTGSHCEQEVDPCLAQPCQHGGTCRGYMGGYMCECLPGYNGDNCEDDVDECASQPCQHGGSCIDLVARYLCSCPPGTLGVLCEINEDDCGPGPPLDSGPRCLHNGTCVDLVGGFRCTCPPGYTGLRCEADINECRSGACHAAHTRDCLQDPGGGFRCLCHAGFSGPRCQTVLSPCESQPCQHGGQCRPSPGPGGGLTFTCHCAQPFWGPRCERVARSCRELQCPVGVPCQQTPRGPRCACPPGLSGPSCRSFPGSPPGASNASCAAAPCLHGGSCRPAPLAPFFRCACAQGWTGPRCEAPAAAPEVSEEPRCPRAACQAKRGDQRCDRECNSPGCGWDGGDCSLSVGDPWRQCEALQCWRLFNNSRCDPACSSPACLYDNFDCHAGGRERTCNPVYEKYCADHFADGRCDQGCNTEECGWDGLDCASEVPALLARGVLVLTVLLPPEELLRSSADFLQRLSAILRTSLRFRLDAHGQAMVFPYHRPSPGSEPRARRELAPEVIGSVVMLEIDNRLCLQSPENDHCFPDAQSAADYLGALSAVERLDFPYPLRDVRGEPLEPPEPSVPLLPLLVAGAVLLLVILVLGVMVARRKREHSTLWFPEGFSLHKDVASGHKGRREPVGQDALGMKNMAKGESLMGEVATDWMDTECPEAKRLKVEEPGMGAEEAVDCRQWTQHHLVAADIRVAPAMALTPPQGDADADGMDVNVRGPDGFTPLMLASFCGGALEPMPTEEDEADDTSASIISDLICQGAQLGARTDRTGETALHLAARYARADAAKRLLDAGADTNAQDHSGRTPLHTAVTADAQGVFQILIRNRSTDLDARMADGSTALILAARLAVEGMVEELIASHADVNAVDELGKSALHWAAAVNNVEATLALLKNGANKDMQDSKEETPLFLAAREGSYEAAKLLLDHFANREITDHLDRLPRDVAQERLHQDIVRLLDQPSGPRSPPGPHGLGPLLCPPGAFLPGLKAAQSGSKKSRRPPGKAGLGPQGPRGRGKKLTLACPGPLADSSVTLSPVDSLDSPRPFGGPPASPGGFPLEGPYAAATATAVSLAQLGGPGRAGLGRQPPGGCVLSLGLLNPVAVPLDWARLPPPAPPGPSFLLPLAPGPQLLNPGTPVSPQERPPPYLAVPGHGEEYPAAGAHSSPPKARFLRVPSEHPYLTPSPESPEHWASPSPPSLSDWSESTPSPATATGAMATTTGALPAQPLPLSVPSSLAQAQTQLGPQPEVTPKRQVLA
Sequence of Torsin-1A-interacting protein 2 (Homo sapiens) (Q8NFQ8 whole entry, looked up): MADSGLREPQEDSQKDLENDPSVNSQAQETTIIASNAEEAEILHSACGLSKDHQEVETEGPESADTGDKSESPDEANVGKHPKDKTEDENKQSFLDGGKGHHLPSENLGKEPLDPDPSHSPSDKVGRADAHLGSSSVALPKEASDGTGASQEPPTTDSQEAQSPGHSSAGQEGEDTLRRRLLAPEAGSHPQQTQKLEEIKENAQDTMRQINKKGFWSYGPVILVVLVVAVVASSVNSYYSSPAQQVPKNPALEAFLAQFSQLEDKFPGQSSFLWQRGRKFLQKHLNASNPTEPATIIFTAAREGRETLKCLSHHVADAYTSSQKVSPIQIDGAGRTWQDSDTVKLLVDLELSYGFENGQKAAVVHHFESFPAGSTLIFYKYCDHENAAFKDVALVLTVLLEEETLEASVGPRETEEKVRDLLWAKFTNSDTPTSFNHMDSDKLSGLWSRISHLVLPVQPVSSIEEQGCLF
Sequence of Pro-neuregulin-1, membrane-bound isoform (Homo sapiens) (Q02297 whole entry, looked up, the tested form may be a part, canonical isoform): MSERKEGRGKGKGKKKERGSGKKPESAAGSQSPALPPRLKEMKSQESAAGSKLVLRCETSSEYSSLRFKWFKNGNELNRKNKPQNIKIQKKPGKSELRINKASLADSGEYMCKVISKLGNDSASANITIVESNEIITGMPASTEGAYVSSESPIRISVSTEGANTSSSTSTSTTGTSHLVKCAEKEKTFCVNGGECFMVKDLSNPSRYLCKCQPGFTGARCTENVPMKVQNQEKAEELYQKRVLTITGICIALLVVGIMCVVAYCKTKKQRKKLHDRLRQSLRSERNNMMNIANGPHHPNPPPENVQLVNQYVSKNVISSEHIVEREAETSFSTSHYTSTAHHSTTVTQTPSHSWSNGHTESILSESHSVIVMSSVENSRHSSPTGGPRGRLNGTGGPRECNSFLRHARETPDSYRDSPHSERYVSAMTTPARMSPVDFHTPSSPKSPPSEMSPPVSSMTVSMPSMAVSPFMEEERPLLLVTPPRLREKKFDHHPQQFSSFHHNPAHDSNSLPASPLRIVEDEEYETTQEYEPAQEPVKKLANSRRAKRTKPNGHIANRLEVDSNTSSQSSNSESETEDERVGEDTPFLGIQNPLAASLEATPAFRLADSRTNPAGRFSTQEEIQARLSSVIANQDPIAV

Row | SMILES | composite z-score [1] | composite z-score [2] | composite z-score [3] | composite z-score [4] | composite z-score [5] | composite z-score [6] | composite z-score [7] | z-score [8] | composite z-score [9] | composite z-score [10] | composite z-score [11] | z-score [12] | z-score [13] | z-score [14] | composite z-score [15] | z-score [16] | composite z-score [17] | composite z-score [18] | composite z-score [19] | composite z-score [20]
1 | COC(=O)C1=CC(c2ccc(CO)cc2)=CC(c2cccs2)N(Cc2cccc(OC(F)(F)F)c2)C=C1C(=O)OC (stereo not given) | -0.0169 | 1.41 | -0.0375 | 0.862 | 1.17 | 2.03 | 1.17 | -0.497 (inactive) | 0.48 | 0.0866 | 1.27 | -0.107 (inactive) | -1.75 (inactive) | 0.434 (inactive) | 3.31 | 0.241 (inactive) | 0.006 | -0.0249 | 1.13 | -0.0187
2 | CCCNC(=O)[C@@]1(Sc2ccc(C)cc2)CC(=O)N(Cc2ccccc2Cl)[C@@H]1c1ccc(CO)cc1 | 0.295 | -0.106 | -0.0711 | 0.122 | 0.653 | -0.0272 | 1.3 | -3.75 (inactive) | 0.427 | -0.0672 | 1.33 | -1.08 (inactive) | -3.1 (inactive) | -2.53 (inactive) | 1.64 | 0.298 (inactive) | 0.0493 | 1.06 | 1.11 | -0.0082
3 | CCCC=C(CCC)[C@@H](NS(=O)(=O)c1cccc(C(F)(F)F)c1)c1ccc(C(=O)OC)cc1 | 2.23 | 0.131 | 0.731 | -0.0446 | 0.318 | -0.0702 | 0.53 | 2.49 (inactive) | 2.13 | 0.171 | 0.133 | 0.483 (inactive) | 0.441 (inactive) | -0.182 (inactive) | 0.468 | -0.228 (inactive) | 1.06 | 1.3 | 0.0083 | 0.912
4 | O=C(CS)NCCCCCNC(=O)[C@H]1C[C@H]2C(=O)N[C@@H](Cc3ccccc3)C(=O)N2[C@H]1c1ccc(O)cc1 | 0.593 | 0.395 | -0.0176 | 0.645 | 1.02 | 0.541 | 1.23 | 0.658 (inactive) | 0.446 | -0.0919 | 1.54 | 0.662 (inactive) | -0.982 (inactive) | 1.86 (inactive) | 2.18 | 1.12 (inactive) | -0.107 | 1.48 | 0.781 | 0.178
5 | CCOC(=O)C1=CC[C@@H](c2ccccc2)N(S(=O)(=O)c2ccc(C)cc2)[C@H]1C | -0.386 | 1.09 | 0.0257 | 1.11 | 1.59 | 1.45 | 1.12 | -2.8 (inactive) | 0.691 | -0.0994 | 1.53 | 0.889 (inactive) | -0.212 (inactive) | 2.81 (inactive) | 3.41 | -0.607 (inactive) | 0.0018 | 0.672 | 1.09 | 0.114
